Bioassay records: PubChem, National Center for Advancing Translational Sciences (NCATS)
TRHR enhancer: allosteric enhancers of human TRH receptor; TRHR cells, fluo-8 calcium fluorescence, EC20 TRH enhancement; AID 493056; P34981; 0.66% of 360,000 active; enhancement, % at 2 µM; in the data active = enhancement above about 30%; note: 0% is about no effect
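Enhancer read-out: after compound pinning and an initial kinetic agonist-mode read, an EC20 of TRH (10 nM final) was injected and fluo-8 calcium signal (Ex 480/Em 530) followed at 1 s/cycle for 100 cycles in TRHR-expressing cells.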
D1 agonist: activates the human D1 dopamine receptor. P21728. AID 504660. HEK293 T-REx D1 cells, calcium flux, agonist mode. 1% of 360,000 active. activation, % at 2 µM; note: 0% is about no effect
Target sequence (P21728 whole entry, looked up): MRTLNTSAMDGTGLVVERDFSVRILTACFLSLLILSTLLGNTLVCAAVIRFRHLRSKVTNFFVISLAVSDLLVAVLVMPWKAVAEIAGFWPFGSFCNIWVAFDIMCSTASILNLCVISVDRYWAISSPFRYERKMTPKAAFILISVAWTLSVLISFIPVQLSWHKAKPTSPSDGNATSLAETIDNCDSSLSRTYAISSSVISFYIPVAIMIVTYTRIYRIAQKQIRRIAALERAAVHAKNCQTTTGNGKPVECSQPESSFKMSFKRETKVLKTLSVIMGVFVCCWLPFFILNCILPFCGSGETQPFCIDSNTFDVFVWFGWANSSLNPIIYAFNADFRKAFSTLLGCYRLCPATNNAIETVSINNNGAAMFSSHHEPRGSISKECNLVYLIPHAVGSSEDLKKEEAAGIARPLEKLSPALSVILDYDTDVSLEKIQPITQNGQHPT
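Agonism was scored from calcium flux recorded over 180 s (1 read/s) after pintool compound addition, following a 10-cycle baseline. Cells were inducible force-coupled HEK293 TREx D1, plated overnight at 30 C and loaded with no-wash calcium dye.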
D1 potentiator: potentiators of human D1 dopamine receptor; P21728; HEK293 TREx D1 cells, calcium flux, dopamine EC20 potentiation; potentiation, % at 10 µM; 0.036% of 360,000 active; AID 504651; in the data active = potentiation above about 30%; note: 0% is about no effect
TRHR agonist: TRH receptor (human) agonism; P34981; TRHR cells, calcium flux fluo-8, FDSS agonist mode; activation, % at 2 µM; 0.18% of 360,000 active; note: 0% is about no effect
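Read-out: compound-evoked intracellular calcium rise in TRHR cells, fluo-8 dye, kinetic FDSS fluorescence at 1 s/cycle following a 10-cycle baseline. Cells cultured overnight before dye loading (30 min–1.5 h, RT).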
D1 antagonist: human D1 dopamine receptor antagonism; P21728; activity change, negative = inhibition, % at 10 µM; HEK293 TREx D1 cells, calcium flux, dopamine EC80; stronger effect = lower value; 3.2% of 360,000 active; in the data active = activity change below about -30%; note: % is set by controls: 0 for no effect and ±100 for the full control effect
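Calcium flux readout: force-coupled, inducible Hek293 Trex D1 line, cells induced overnight at 30 C with tetracycline, dye-loaded 30–90 min at RT. Antagonism scored against EC80 dopamine challenge given 180 s after compound.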
* hit, by the source's call; . = not tested or not shown. Compounds with a hit are over-represented: about 4.7% of the library has one in this group of screens. Cut-off read from the data, not from the text of the source, unless noted: active = activation above about 30%; inactive = the rest.

SMILES	TRHR enhancer	D1 agonist	D1 potentiator	TRHR agonist	D1 antagonist
COc1cccc(-c2nnc3sc(CN4CCCCC4)cn23)c1	-1	1	-4	0	13
COc1ccc(N2CCN(C(=O)c3nn(-c4ccc(C)cc4)c(=O)n(C)c3=O)CC2)cc1	-1	1	-2	0	-3
COc1ccc(CNC(=O)c2cnc(N3CCCC3)nc2C)cc1	-2	-1	1	0	-44*
COc1ccc(C(CNC(=O)c2cccc([N+](=O)[O-])c2)N2CCOCC2)cc1 (stereo not drawn)	1	-2	-1	0	1
COc1ccc(CN(C(=O)c2nsc(Cl)c2Cl)C(C(=O)NC2CCCCC2)c2ccc(OC)cc2)cc1 (stereo not drawn)	-7	1	-4	2	5
COc1cc(C)c(C(C)C)cc1S(=O)(=O)N1CCN(C)CC1	-6	1	-9	0	-46*
COc1ccc(C(=O)COC(=O)C(C(C)C)N2C(=O)C3C4C=CC(C4)C3C2=O)cc1 (stereo not drawn)	-2	3	2	0	-59*
COC(=O)c1sccc1S(=O)(=O)N1CCN(c2cccc(C)c2)C(C)C1 (stereo not drawn)	0	-1	-1	0	-20
CCNC(=S)Nc1cccc([N+](=O)[O-])c1	-4	9	-6	0	-13
COc1ccc(C(=O)NCc2nc(-c3cccc(C)c3)no2)cc1OC	-2	9	0	0	-8
CCN(CC)c1ccc(NC(=O)c2cccn2-c2nnc(N3CCCCC3)s2)c(C)c1	-11	20	-1	6	-12
COc1cc(OC)c(NS(=O)(=O)c2cc(-c3cnc(C)o3)ccc2OC)cc1Cl	0	10	-1	2	-18
CN(CC(=O)Nc1ccc(Cl)cc1)C(=O)c1cccc(S(=O)(=O)N2CCN(Cc3ccccc3)CC2)c1	-7	3	-13	1	-31*
CC(C)c1nccn1CCC(=O)O	-23	3	-28	0	-44*
COc1cc(/C=C2\SC(=Nc3ccc(Cl)c(C(=O)O)c3)NC2=O)c(Br)c(Br)c1O	93*	324*	21	212*	36
c1ccc(-c2cc(-c3nn4c(-c5ccco5)nnc4s3)c3ccccc3n2)cc1	-6	4	-6	-2	26
Fc1ccccc1Nc1nc2ccccc2n2nnnc12	-6	0	2	1	-5
COc1cc2c(cc1OC)C1O[C@](c3ccsc3)(C2)Oc2cc(-c3ccccc3)oc(=O)c21	-5	2	-3	0	13
Cc1ccc(CSc2nc3c(cc2C#N)CCC3)cc1	2	1	-1	0	-35*
CN(Cc1ccccc1)C(=O)CSc1nnc(-c2cccc(Cl)c2)o1	0	56*	4	-1	-54*
O=C(CC(=O)Nc1ccccc1[N+](=O)[O-])Nc1ccccc1[N+](=O)[O-]	-2	11	-7	0	-34*
O=c1[nH]c(/C=C/c2ccc(Br)cc2)nc2ccccc12	-1	5	-5	1	-5
Cc1ccc(Cn2nc(C)c(NC(=O)c3cc(C)no3)c2C)cc1	-2	2	.	0	-78*
CCOC(=O)c1ccccc1NC(=O)CC(C)CC(=O)O (stereo not drawn)	-1	7	-9	1	8
COc1ccc(CCNC(=O)c2c(C)nn(-c3ccc(F)cc3)c2-n2cccc2)c(OC)c1OC	5	4	-1	-1	-2
SMILES	TRHR enhancer	D1 agonist	D1 potentiator	TRHR agonist	D1 antagonist
COc1cc(C2NC(=O)c3c(sc4c3CCN(C)C4)N2)ccc1OC(=O)c1ccccc1 (stereo not drawn)	-6	38*	4	22	1
COc1ccccc1C(=O)NC1CC2CCC(C1)N2Cc1ccccc1 (stereo not drawn)	9	0	-12	0	-50*
CC1CCN(C(=O)CC(NC(=O)c2ccccc2Cl)c2ccccc2)CC1 (stereo not drawn)	-1	0	19	0	-20
COc1ccc(/C=N/OCC(=O)NC(c2ccccc2)c2ccccc2)c(OC)c1	-1	15	-3	1	3
CCCN(CCC)CC(O)Cn1cc(/C=C/C(=O)c2ccc(OC)cc2)c2ccccc21 (stereo not drawn)	0	128*	7	-2	-41*
Cc1ccc(Cn2nc(C)c(NC(=O)C3(C)CC3(Br)Br)c2C)cc1 (stereo not drawn)	6	0	-4	0	-38*
CN(C)S(=O)(=O)c1cccc(COC(=O)c2cc([N+](=O)[O-])ccc2N2CCOCC2)c1	-7	4	-2	0	-39*
CCN1CCCC1CNC(=O)c1cc(OC)c(OC)c(OC)c1 (stereo not drawn)	6	2	7	0	0
N#Cc1nc(NCC(F)F)c2ncn(-c3cc(F)cc(F)c3)c2n1	2	1	2	1	-18
O=C(O)CCc1nc2ccccc2n(CCc2ccccc2)c1=O	2	1	-1	0	-14
COc1ccc(CNC(=O)c2ccc(Cn3c(=O)c4cccn4c4cccnc43)cc2)cc1OC	6	1	-2	0	5
CC(C)NC(=O)CCCc1c[nH]c2ccccc12	33*	3	-5	0	-13
O=C(NCC(c1ccco1)N1CCCCC1)c1ccc(S(=O)(=O)Nc2ccccc2)cc1 (stereo not drawn)	11	11	0	1	7
CCN(CC)C(=O)Cn1c(=O)n(Cc2ccc(C(=O)NCc3ccccc3Cl)cc2)c(=O)c2ccccc21	0	4	-3	-1	-15
CC(C)C[C@@H](CSc1ccccc1)N1CCN(CCc2ccccc2)CCC1=O	-2	5	6	0	-4
Cc1cccc(N2CCN(CCNC(=O)Nc3ccc(Cl)cc3)CC2)c1C	4	30*	-3	3	-33*
CCn1ccc2cc(S(=O)(=O)N3CCC(C(=O)NCCc4ccccc4Cl)CC3)ccc21	1	3	3	0	-40*
Nc1nc(-c2ccccc2)nn1C(=O)c1ccco1	-4	3	-6	0	-34*
CC1C(c2ccccc2)N(C)C(c2ccccc2)C(C)C1(O)C#Cc1ccccc1 (stereo not drawn)	39*	11	-4	1	-1
COC(=O)c1ccc(OC)c(Cn2c(=O)n(-c3cccc(Cl)c3)c(=O)c3c4c(sc32)CN(C(C)=O)CC4)c1	2	12	0	0	-40*
CC(C)c1ccc(N(CC(=O)NCCSCc2ccco2)S(C)(=O)=O)cc1	-3	2	5	0	-61*
Cc1ccc(NC(=O)CCn2nc(C)c(S(=O)(=O)N3CCCCC3)c2C)cc1Cl	-15	2	-1	1	-22
CC(C)CN1C(=O)C(=O)N(CC(=O)c2ccc3c(c2)CCCC3)C1=O	10	1	-3	1	0
Cc1ccc(N(C)C(=O)Cn2nc(Cc3ccncc3)c3ccccc3c2=O)cc1C	-3	-1	-3	-1	5
COC(=O)c1ccccc1NC(=O)C1CCCN(c2nnc(C)c3c(C)n(-c4ccccc4)nc23)C1 (stereo not drawn)	5	1	-2	0	2
CCCCOc1ccc(S(=O)(=O)N2CCN(c3ccccc3OCC)CC2)cc1	32*	9	-2	0	-17
CCOCCCNC(=O)CCCn1nc(C)n2c(cc3sccc32)c1=O	-1	-1	-7	0	-39*
